Source: PubChem BioAssay (NCATS)
Where “and” joins values, the source holds several entries; their conditions need not be identical. Equal entries are not always repeated. Records with an inconclusive call do not appear. Calls of active or inactive are those of the source. The call rests on the fitted dose curve; in most records, active means well fitted inhibition curve with a large enough effect; inconclusive means small, poorly fitted or top-dose-only effect; inactive means no such curve, though single readings can be large or run the other way. Non-standard residues stand in square brackets, D forms with d. Residues, ends and D or L forms follow the SMILES beside them.

Test: BET inhibitor-based combinations targeting novel dependencies in MECOM-rearranged (r) AML: SET-2 cell line (AID 2202231); further: nearly all actives have a fitted effect of over 35% in size
Details: SET-2 AML cells viability, CellTiter-Glo luminescence, 48 h; viability: active compounds read low, series mostly up to about 46 µM
Text: Ecotropic viral insertion site 1 (EVI1) is located on chromosome 3q26.2 as part of the MECOM (MDS and EVI1 complex) locus. Under normal hematopoiesis, EVI1 is a regulator of hematopoietic stem cell maintenance and self-renewal and EVI1 levels decrease as the cells differentiate. In approximately 5-10% of de novo acute myeloid leukemia (AML) EVI1 is aberrantly expressed, including Chromosomal inv(3)(q21;q26.2) or t(3;3)(q21;q26.2) alterations (MECOM-r) that account for about 50% of AML with EVI1 overexpression 31. AMLs with high levels of EVI1 have a poor prognosis and an overall survival time averaging between 10-14 months. EVI1 overexpression confers resistance in leukemia cells, highlighting the need to develop new targeted therapies for EVI1 overexpressing AMLs.
Here, we performed an unbiased chemical drug screening by evaluating the single agent activity of a collection of 2,480 oncology-focused, approved and investigational drugs (NCATS Mechanism Interrogation Plates, MIPE v5.0) against a panel of seven AML cell lines. These included four MECOM-r cell-lines (AML-191, AML-194, UCSD-AML1 and HNT-34) and three non-MECOM-r AMLs (MV4-11, OCI-AML3 and SET-2). Exploiting the mechanistic redundancy built in the library, we identified target-level sensitivities in MECOM-r AML cells and relative activity as compared to other AML subtypes.
A collection of 2480 mechanistically annotated dugs (MIPE v5.0) was used to screen four 3q26.2 rearranged AML cell lines and three non-3q26.2 rearranged AML cell lines. This library purposely exploits redundancy by including multiple inhibitors of key onco-targets, while simultaneously encompassing mechanistic diversity, targeting more than 800 distinct mechanisms of action. Briefly, cells were seeded in 5 uL of growth media using a Multidrop Combi dispenser into 1536 well white polystyrene tissue culture treated plates (Corning) at a density of 500cells/well. For each cell-line, for each of the 2480 drugs in MIPE v5.0 library, an 11-point dose curve was generated via a 1536 pin-tool. Plates were incubated for 48 hr at standard incubator conditions, covered by a stainless steel gasketed lid to prevent evaporation. Cell viability was determined by luminescence based, Cell Titer Glo assay (Promega). In detail, 3 uL of Cell Titer Glo were added to each well and plates were incubated at room temperature for 15 min with a stainless-steel lid in place. Luminescence readings were taken using a Viewlux (PerkinElmer) with a 2 s exposure time per plate. Compound dose-response curves were normalized to DMSO and empty well controls on each plate. Quantitative drug activity data from dose-response curves was determined utilizing area Under the Curve (AUC) and Z-transformed AUC (Z-AUC, a mean-centering transformation applied to each individual cell-line screened).
Potency means the concentration at half of the fitted maximal effect.

SMILES	Potency	viability
CN(C(=O)CNC(=O)/C=C/c1cccc(Cl)c1)C1CCS(=O)(=O)CC1	0.662 µM (active)	–
C[C@H](NC(=O)/C(C#N)=C/c1cccc(Br)n1)c1ccccc1	7.42 µM (active)	–
NC(=O)c1ccc2nc(-c3ccc(C4(N)CCC4)cc3)c(-c3ccccc3)n2n1	–	98.4% (inactive)
CC(C)(C)C(=O)N1N=CC[C@H]1c1ccccc1	–	112% (inactive)
Cn1ncc(Cl)c1-c1cc(C(=O)N[C@H](CN)Cc2ccc(F)c(F)c2)sc1Cl	20.9 µM (active)	–
Cc1cc(C)c(S(=O)(=O)N(CCc2cccc(Br)c2)Cc2ccc(-c3cccc(S(C)(=O)=O)c3)cc2)c(C)c1	–	117% (inactive)
C=C1CCC[C@]2(C)C=C3OC(=O)C(C)=C3C[C@@H]12	–	112% (inactive)
COc1cc2nc(-c3ccc(N4CCN(C)CC4)cc3)nc(NCCN3CCOCC3)c2cc1OC	5.9 µM (active)	–
Nc1nccn2c(C3CCC(C(=O)O)CC3)nc(-c3cc4cccc(Cl)c4[nH]3)c12 (stereo not given)	7.42 µM (active)	–
CO[C@H]1/C=C/O[C@@]2(C)Oc3c(C)c(O)c4c(O)c(c(/C=N/N5CCN(C)CC5)c(O)c4c3C2=O)NC(=O)/C(C)=C\C=C\[C@H](C)[C@H](O)[C@@H](C)[C@@H](O)[C@@H](C)[C@H](OC(C)=O)[C@@H]1C	–	90.8% (inactive)
COC(=O)N(CC(=O)O)Cc1cccc(OCc2nc(-c3ccc(Cl)cc3)oc2C)c1	–	89% (inactive)
Cc1cc(I)ccc1Nc1c(C(=O)NOCC2CC2)cc(F)c(F)c1F	20.9 µM (active)	–
CN(CCOc1ccc(C[C@H](Nc2ccccc2C(=O)c2ccccc2)C(=O)O)cc1)c1ccccn1	–	94.3% (inactive) and 95.3% (inactive)
CC(C)C[C@@H]1NC(=O)[C@@H](C(C)C)NC(=O)[C@@H]2CCCN2C(=O)[C@@H](CC(=O)O)NC(=O)[C@@H](Cc2c[nH]c3ccccc23)NC1=O (cyclo(L[dW][dD]P[dV]))	–	110% (inactive)
O=C(C[C@@H]1C/C=C\CCC(=O)O[C@H](c2ccccc2)CNC1=O)NCc1ccc(Cl)cc1	–	117% (inactive)
Cn1cc(C2=C(c3cn(C)c4cc([N+](=O)[O-])ccc34)C(=O)NC2=O)c2ccccc21	2.35 µM (active)	–
C=CC(=O)Nc1ccc2ncnc(Nc3cccc(Br)c3)c2c1	26.3 µM (active)	–
CCC(C(=O)O)C1CCC(C)C(C(C)C(O)C(C)C(=O)C(CC)C2OC3(C=CC(O)[C@@]4(CC[C@](C)(C5CC[C@@](O)(CC)C(C)O5)O4)O3)C(C)CC2C)O1 (stereo not given in full)	5.25 µM (active)	–
C/C(=C\c1csc(C)n1)[C@@H]1C[C@@H]2O[C@]2(C)CCC[C@H](C)[C@H](O)[C@@H](C)C(=O)C(C)(C)[C@@H](O)CC(=O)N1	0.0525 µM (active)	–
CN(C)c1ccc(C(=O)NCCCCCCC(=O)NO)cc1	0.934 µM (active)	–

SMILES	Potency	viability
C[C@H](O)[C@@H]1C(=O)N2C(C(=O)O)=C(S[C@@H]3CN[C@H](CNS(N)(=O)=O)C3)[C@@H](C)[C@@H]12	–	118% (inactive)
CCCCc1ccc2nc(NC(=O)OC)[nH]c2c1	0.263 µM (active)	–
O=c1cc(N2CCOCC2)oc2c(-c3ccc4c(c3)OCCO4)csc12	3.32 µM (active)	–
Nc1ccn([C@@H]2O[C@H](CO)[C@@H](O)C2O)c(=O)n1 (stereo not given in full)	0.332 µM (active)	–
CCN(C(=O)c1ccccc1OC)c1cc2c(cc1N1CCNC[C@H]1C)n(C)c(=O)n2C	–	119% (inactive)
C=CC(=O)Nc1cc2c(Nc3ccc(F)c(Cl)c3)ncnc2cc1C#CC(C)(C)N1CCN(C)CC1	5.9 µM (active)	–
CC1(C)O[C@@H]2C[C@H]3[C@@H]4CCC5=CC(=O)C=C[C@]5(C)[C@H]4[C@@H](O)C[C@]3(C)[C@]2(C(=O)CO)O1	–	114% (inactive)
COc1ccc2c(c1)c(C1=C(c3c[nH]c4ccccc34)C(=O)NC1=O)cn2CCCN(C)C	23.5 µM (active)	–
COc1ccccc1-c1cccc(-c2c(O)c3cc(C#N)c(Cl)cc3[nH]c2=O)c1	–	99.8% (inactive)
Cc1c(-c2cnccn2)ssc1=S	–	94.7% (inactive)
O=C(O)/C=C/c1ccc(Cn2ccnc2)cc1	–	125% (inactive)
CS(=O)(=O)c1ccc([C@@H](CC2CCCC2)C(=O)Nc2nccs2)cc1	–	79.4% (inactive)
O=C(O)c1ccccc1-c1ccc(/C=c2\sc3nc4cc(Br)cnc4n3c2=O)o1	–	92.3% (inactive)
CN(C)c1ccccc1CN1CCCN(Cc2ccccc2N(C)C)C1c1ccncc1	–	99.7% (inactive)
COc1ccc(S(=O)(=O)N(CCO)c2ccccc2CN(C)C/C=C/c2ccc(Cl)cc2)cc1	20.9 µM (active)	–
CC[C@@H](Oc1cccc(CN(CCCOc2ccc(OC)cc2)c2nc3ccccc3o2)c1)C(=O)O	–	110% (inactive)
CN(Cc1ccc(/C=C/C(=O)NO)cc1)CC12CC3CC(CC(C3)C1)C2	0.105 µM (active)	–
C[C@@H]1COCCN1c1cc(C2(S(C)(=N)=O)CC2)nc(-c2ccnc3[nH]ccc23)n1 (stereo not given in full)	2.63 µM (active)	–
CCN1CCN(Cc2ccc(NC(=O)c3ccc(C)c(/C=C/c4cnc5[nH]ccc5c4OC)c3)cc2C(F)(F)F)CC1	5.9 µM (active)	–
N#Cc1cc2cc(CN3CCC(Nc4ncnc5sc(CC(F)(F)F)cc45)CC3)c(O)cc2n1Cc1cn[nH]c1	23.5 µM (active)	–
